This is an account of results in PubChem BioAssay (NCATS).

Structures are written as SMILES. Records with an inconclusive call do not appear. Calls of active or inactive are those of the source. Calls follow the shape of the dose curve; as a rule, active = well fitted cell-killing curve with a large enough effect; inconclusive = small, poorly fitted or top-dose-only effect, or effect the other way; inactive = no such curve, though single readings can be large or run the other way.

A short description of experiment [1]: Quantitative High-Throughput drug screen in 47 multiple myeloma cell lines against the NCATS MIPE library collection: Delta47_JCRB cell viability assay (AID 1918925; also: nearly all actives have a fitted effect of over 45% in size). A digest of the protocol:
(§1)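 Relative luminescence from CellTiter-Glo served as the viability signal, referenced to DMSO-treated (100%) and cell-free medium (0%) controls. Treatment lasted 48 hours at 37C with 500 cells per well.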

Experiment [2] is described as follows: Quantitative High-Throughput drug screen in 47 multiple myeloma cell lines against the NCATS MIPE library collection: AMO1_DSMZ cell viability assay (AID 1918927; also: nearly all actives have a fitted effect of over 30% in size). A digest of the protocol:
as §1

Experiment [3] in a line: Quantitative High-Throughput drug screen in 47 multiple myeloma cell lines against the NCATS MIPE library collection: KMM1_JCRB cell viability assay (AID 1918960). Also: nearly all actives have a fitted effect of over 30% in size. A digest of the protocol:
(§2)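 CellTiter-Glo luminescence after 48 h exposure gives viability, scaled between DMSO-only (100%) and media-only (0%) controls. Library compounds are pinned onto 500 myeloma cells per well, incubated at 37C with 5% CO2.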

Experiment [4] can be described thus: Quantitative High-Throughput drug screen in 47 multiple myeloma cell lines against the NCATS MIPE library collection: ARD_JJKsccE7 cell viability assay (AID 1918929). A digest of the protocol: as §1
Experiment [5] in a line: Quantitative High-Throughput drug screen in 47 multiple myeloma cell lines against the NCATS MIPE library collection: EJM_DSMZ cell viability assay (AID 1918926; also: nearly all actives have a fitted effect of over 30% in size). A digest of the protocol: as §1
Experiment [6] in a line: Quantitative High-Throughput drug screen in 47 multiple myeloma cell lines against the NCATS MIPE library collection: ARP1_JJKsccF8 cell viability assay (AID 1918928; also: nearly all actives have a fitted effect of over 40% in size). Put shortly: as §2
Experiment [7] can be described thus: Quantitative High-Throughput drug screen in 47 multiple myeloma cell lines against the NCATS MIPE library collection: Karpas620_DSMZ cell viability assay (AID 1918959). Also: nearly all actives have a fitted effect of over 30% in size. A digest of the protocol: (§3)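 qHTS of the MIPE 4.0 collection: 500 myeloma cells/well, 48 h drug exposure at 37C in 5% CO2, then CellTiter-Glo for 5 min at room temperature before luminescence reading.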

Experiment [8] can be described thus: Quantitative High-Throughput drug screen in 47 multiple myeloma cell lines against the NCATS MIPE library collection: FR4_PLB cell viability assay (AID 1918924; also: nearly all actives have a fitted effect of over 35% in size). A digest of the protocol: as §3
Potency is read from the fitted curve at half-maximal effect.

With `CC(=O)[C@H]1CC[C@H]2[C@@H]3CCC4=CC(=O)CC[C@]4(C)[C@H]3CC[C@]12C`, the Potency result in experiment [1], in experiment [2] and in experiment [3] was “inactive” each time.

With `O=S(=O)(c1cccc2cnccc12)N1CCCNCC1`, the Potency result in experiment [4] and in experiment [3] was “inactive” in each case.

For `CCOc1cc(N)c(Cl)cc1C(=O)NCC1CN(Cc2ccc(F)cc2)CCO1` (stereo unspecified), the Potency entry in experiment [1], in experiment [5], in experiment [6] and in experiment [3] was “inactive” in each case.

In the case of `COCCCOc1cc(C[C@@H](C[C@H](N)[C@@H](O)C[C@H](C(=O)NCC(C)(C)C(N)=O)C(C)C)C(C)C)ccc1OC`, the Potency entry in experiment [5], in experiment [2], in experiment [6] and in experiment [7] was “inactive” throughout.

`O=C(N[C@H](CO)[C@H](O)c1ccc([N+](=O)[O-])cc1)C(Cl)Cl`: the Potency entry in experiment [1], in experiment [5], in experiment [2], in experiment [6], in experiment [4] and in experiment [7] was “inactive” in each case. Moreover, the Potency entry in experiment [3] is “inactive”.

For the compound `CCOC(=O)[C@H](CCc1ccccc1)N[C@H]1CS[C@H](c2cccs2)CN(CC(=O)O)C1=O`, the Potency was 2.96 µM (active) in experiment [1]; 1.32 µM (active) in experiment [2]; 11.8 µM (active) in experiment [6]; 1.66 µM (active) in experiment [4]; 4.69 µM (active) in experiment [7]; 1.05 µM (active) in experiment [3].

`CNNCc1ccc(C(=O)NC(C)C)cc1`: the Potency entry in experiment [5], in experiment [2] and in experiment [7] was “inactive” throughout. Further, the Potency in experiment [3] was 2.96 µM (active).

Take `Cc1nnc(NS(=O)(=O)c2ccc(N)cc2)s1`: the Potency entry in experiment [8] is “inactive”. The Potency in experiment [2] was 1.87 µM (active); in experiment [6], 20.9 µM (active); in experiment [7], 1.66 µM (active); in experiment [3], 1.18 µM (active).

`COc1ccc2c(c1)c(CC(=O)OCC(=O)O)c(C)n2C(=O)c1ccc(Cl)cc1`: the Potency result in experiment [8], in experiment [2], in experiment [6], in experiment [7] and in experiment [3] was “inactive” in each case.

`CNC1CCCN(c2c(F)cc3c(=O)c(C(=O)O)cn(C4CC4)c3c2OC)C1` (stereo unspecified): the Potency result in experiment [8], in experiment [6] and in experiment [4] was “inactive” in each case.

For `NC(=O)c1ccc2[nH]ccc2c1`, the Potency result in experiment [1], in experiment [6] and in experiment [7] was “inactive” in each case.

With `CCC(=O)O[C@]1(C(=O)CCl)[C@@H](C)C[C@H]2[C@@H]3CCC4=CC(=O)C=C[C@]4(C)[C@@]3(F)[C@@H](O)C[C@@]21C`, in experiment [5], the Potency result was “inactive”.

On to `CCn1cc(C(=O)O)c(=O)c2cc(F)c(N3CCNCC3)nc21`, for which the Potency entry in experiment [1], in experiment [5] and in experiment [3] was “inactive” each time.

As for `NC(N)=NC(N)=NCCc1ccccc1`, the Potency in experiment [1] is 9.35 µM (active); in experiment [5], 4.69 µM (active); in experiment [6], 14.8 µM (active).

In the case of `CCOC(=O)[C@H](CCc1ccccc1)N[C@H]1CCc2ccccc2N(CC(=O)O)C1=O`, the Potency was 20.9 µM (active) in experiment [1]; 23.5 µM (active) in experiment [5]; 7.43 µM (active) in experiment [2]; 18.7 µM (active) in experiment [4]; 18.7 µM (active) in experiment [3].

Turning to `O=C(O)c1cn(C2CC2)c2cc(N3CCNCC3)c(F)cc2c1=O`, the Potency entry in experiment [8], in experiment [5], in experiment [6] and in experiment [3] was “inactive” each time.

Take `O=C(O)c1ccc(-n2nc(-c3ccccc3O)nc2-c2ccccc2O)cc1`: the Potency in experiment [8] was 23.5 µM (active); in experiment [2] it was 29.6 µM (active).

In the case of `COc1ccc(C(=O)CC(=O)c2ccc(C(C)(C)C)cc2)cc1`, the Potency in experiment [5] was 1.48 µM (active); in experiment [2], 1.87 µM (active); in experiment [6] it was 10.5 µM (active); in experiment [4], 18.7 µM (active); in experiment [3] it was 7.43 µM (active).

On to `CCc1cc(C(N)=S)ccn1`, for which the Potency entry in experiment [5], in experiment [2], in experiment [6], in experiment [4], in experiment [7] and in experiment [3] was “inactive” each time.

`CO[C@@H]1[C@@H](OC(N)=O)[C@@H](O)[C@H](Oc2ccc3c(O)c(NC(=O)c4ccc(O)c(CC=C(C)C)c4)c(=O)oc3c2C)OC1(C)C`: the Potency in experiment [1] is 5.26 µM (active); in experiment [5], 5.26 µM (active); in experiment [6], 0.935 µM (active).

Take `CCOC(=O)c1ccc(C#Cc2ccc3c(c2)C(C)(C)CCS3)nc1`: the Potency entry in experiment [2], in experiment [4], in experiment [7] and in experiment [3] was “inactive” in each case.

As for `N[C@@H](C(=O)N[C@@H]1C(=O)N2C(C(=O)O)=C(Cl)CS[C@H]12)c1ccccc1`, the Potency result in experiment [1], in experiment [5], in experiment [2], in experiment [6], in experiment [4] and in experiment [3] was “inactive” in each case.

For the compound `N[C@@H](Cc1ccc(O)c(O)c1)C(=O)O`, the Potency entry in experiment [8], in experiment [5], in experiment [4], in experiment [7] and in experiment [3] was “inactive” each time.

With `CCCCOc1ccc(CC(=O)NO)cc1`, the Potency in experiment [5] was 5.26 µM (active); in experiment [2] it was 11.8 µM (active); in experiment [6], 13.2 µM (active); in experiment [7] it was 18.7 µM (active).

For `Nc1nc(N)c2nc(CNc3ccc(C(=O)NC(CCC(=O)O)C(=O)O)cc3)cnc2n1` (stereo unspecified), the Potency entry in experiment [1] and in experiment [7] was “inactive” throughout. Also, the Potency in experiment [2] was 0.0235 µM (active); in experiment [6], 0.0372 µM (active); in experiment [4], 0.0118 µM (active).

Take `C[C@@H]1CN(c2c(F)c(N)c3c(=O)c(C(=O)O)cn(C4CC4)c3c2F)C[C@H](C)N1`: the Potency entry in experiment [5], in experiment [2], in experiment [6] and in experiment [3] was “inactive” in each case.
